Test results reported in PubChem BioAssay (NCI).
The panel holds about 83,000 compounds, 20% with a hit somewhere; the sample as a whole holds those more often.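 Assay: single dose, 48 h. Readout: percent growth (0 = no net growth; negative = cell death). Active: <10.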 Active and inactive are the calls of the source.

Key:
Assay in all cases: NCI-60 one-dose screen, 48 h (100 = growth as untreated, 0 = no growth, -100 = all killed)
Settings in all cases: 10 µM
DU-145 prostate = test system: DU-145 prostate
K-562 leukemia = test system: K-562 leukemia
MALME-3M melanoma = test system: MALME-3M melanoma
MDA-MB-231 breast = test system: MDA-MB-231 breast
SF-268 CNS = test system: SF-268 CNS
SF-295 CNS = test system: SF-295 CNS
SF-539 CNS = test system: SF-539 CNS
UACC-257 melanoma = test system: UACC-257 melanoma
M14 melanoma = test system: M14 melanoma
HCT-15 colon = test system: HCT-15 colon
HT29 colon = test system: HT29 colon
SNB-75 CNS = test system: SNB-75 CNS
SNB-19 CNS = test system: SNB-19 CNS
U251 CNS = test system: U251 CNS
PC-3 prostate = test system: PC-3 prostate
SK-MEL-5 melanoma = test system: SK-MEL-5 melanoma
UACC-62 melanoma = test system: UACC-62 melanoma
LOX IMVI melanoma = test system: LOX IMVI melanoma
SK-MEL-28 melanoma = test system: SK-MEL-28 melanoma

Measured: growth

O=C(Cc1ccc2c(c1)CN(C1CCC(=O)NC1=O)C2=O)NCc1cccc2ccccc12 (configuration not stated)
active: DU-145 prostate -7% | K-562 leukemia 8.3% | MALME-3M melanoma -72.2% | MDA-MB-231 breast -47.5% | SF-268 CNS -8.53% | SF-295 CNS -8.76% | SF-539 CNS -23.3% | M14 melanoma -70.8% | HCT-15 colon -30.1% | HT29 colon 3.65% | SNB-75 CNS -33.1% | SNB-19 CNS -11.9% | PC-3 prostate 6.97% | SK-MEL-5 melanoma -93.8% | UACC-62 melanoma 4.05% | LOX IMVI melanoma -48.3% | SK-MEL-28 melanoma -10.6%
inactive: UACC-257 melanoma 32.5% | U251 CNS 17.2%

COC1=C[C@]23CCC(=O)N2CCc2cc4c(cc2[C@@H]3[C@@H]1OC(=O)CCCC(C)C)OCO4
active: MALME-3M melanoma 4.86% | LOX IMVI melanoma 7.89%
inactive: DU-145 prostate 84.2% | K-562 leukemia 17.6% | MDA-MB-231 breast 98.5% | SF-268 CNS 133% | SF-295 CNS 69.9% | SF-539 CNS 11.3% | UACC-257 melanoma 78.9% | M14 melanoma 57.1% | HCT-15 colon 23.1% | HT29 colon 32.2% | SNB-75 CNS 120% | SNB-19 CNS 28% | U251 CNS 43.3% | PC-3 prostate 42.5% | SK-MEL-5 melanoma 25.9% | UACC-62 melanoma 61% | SK-MEL-28 melanoma 64.4%

O=C(CSc1nnc(-c2c[nH]c3ccccc23)n1-c1ccccc1)Nc1ccc(C(=O)/C=C/c2ccc(Br)cc2)cc1
inactive: DU-145 prostate 96.4% | K-562 leukemia 69.1% | MALME-3M melanoma 98.5% | MDA-MB-231 breast 87.8% | SF-268 CNS 67% | SF-295 CNS 74.8% | SF-539 CNS 80.5% | UACC-257 melanoma 109% | M14 melanoma 102% | HCT-15 colon 68.1% | HT29 colon 86.6% | SNB-75 CNS 86.6% | SNB-19 CNS 77% | U251 CNS 81.6% | PC-3 prostate 66% | SK-MEL-5 melanoma 90.5% | UACC-62 melanoma 66.4% | LOX IMVI melanoma 81.6% | SK-MEL-28 melanoma 94%

O=C1CCC(N2Cc3cc(NC(=O)COc4ccccc4)ccc3C2=O)C(=O)N1 (configuration not stated)
inactive: DU-145 prostate 111% | K-562 leukemia 93.6% | MALME-3M melanoma 19.2% | MDA-MB-231 breast 25.1% | SF-268 CNS 87.3% | SF-295 CNS 71.5% | SF-539 CNS 78.4% | UACC-257 melanoma 110% | M14 melanoma 56.3% | HCT-15 colon 25.4% | HT29 colon 79.5% | SNB-75 CNS 46.4% | SNB-19 CNS 66.7% | U251 CNS 86.8% | PC-3 prostate 37.7% | SK-MEL-5 melanoma 74.2% | UACC-62 melanoma 84.4% | LOX IMVI melanoma 108% | SK-MEL-28 melanoma 95.9%

Cc1cc(C)nc(NS(=O)(=O)c2ccc(N/C(N)=N/c3nccc(-c4ccccc4)n3)cc2)n1
inactive: DU-145 prostate 88.8% | K-562 leukemia 49.3% | MALME-3M melanoma 63.3% | MDA-MB-231 breast 59.4% | SF-268 CNS 82% | SF-295 CNS 52.2% | SF-539 CNS 70% | UACC-257 melanoma 94% | M14 melanoma 88.4% | HCT-15 colon 59.4% | HT29 colon 83.5% | SNB-75 CNS 88.3% | SNB-19 CNS 77.8% | U251 CNS 77.6% | PC-3 prostate 65.4% | SK-MEL-5 melanoma 46.3% | UACC-62 melanoma 59% | LOX IMVI melanoma 39.4% | SK-MEL-28 melanoma 74.5%

O=C(NO)c1ccc(CN2CCN(c3nc(-c4ccccc4)c4ccccc4n3)CC2)cc1
inactive: DU-145 prostate 23.1% | K-562 leukemia 11.4% | MALME-3M melanoma 11.2% | MDA-MB-231 breast 35% | SF-268 CNS 26.5% | UACC-257 melanoma 43.3% | HCT-15 colon 22.5% | HT29 colon 30.4% | SNB-75 CNS 81.7% | SNB-19 CNS 22.8% | U251 CNS 15.2% | PC-3 prostate 30.8% | SK-MEL-28 melanoma 24.1%
active: SF-295 CNS -11.7% | SF-539 CNS -23.8% | M14 melanoma 5.75% | SK-MEL-5 melanoma -95.9% | UACC-62 melanoma -23.9% | LOX IMVI melanoma -60.6%

CC(C)c1ccc(C(=O)Nc2sc3c(c2C(N)=O)CCC(=O)C3=O)cc1
inactive: DU-145 prostate 103% | K-562 leukemia 77.4% | MALME-3M melanoma 103% | MDA-MB-231 breast 93.3% | SF-268 CNS 103% | SF-295 CNS 104% | SF-539 CNS 93.9% | UACC-257 melanoma 93.8% | M14 melanoma 96.3% | HCT-15 colon 71.5% | HT29 colon 110% | SNB-75 CNS 98.2% | SNB-19 CNS 97.4% | U251 CNS 92.6% | PC-3 prostate 82.8% | SK-MEL-5 melanoma 99.1% | UACC-62 melanoma 94.3% | LOX IMVI melanoma 82.7% | SK-MEL-28 melanoma 110%

O=C1c2ccccc2C(=O)c2c1c(C(=O)c1ccc(Cl)cc1)n1c2ccc2c3ccccc3ccc21
inactive: DU-145 prostate 108% | K-562 leukemia 106% | MALME-3M melanoma 101% | MDA-MB-231 breast 89.9% | SF-268 CNS 105% | SF-295 CNS 99.1% | SF-539 CNS 88.5% | UACC-257 melanoma 107% | M14 melanoma 107% | HCT-15 colon 103% | HT29 colon 109% | SNB-75 CNS 86.7% | SNB-19 CNS 96.1% | U251 CNS 110% | PC-3 prostate 94.8% | SK-MEL-5 melanoma 99.9% | UACC-62 melanoma 96.9% | LOX IMVI melanoma 90.2% | SK-MEL-28 melanoma 108%
